Assay results taken from ChEMBL document CHEMBL3988442, “University of Dundee, Small-Polar-MMV Screening Library” (2021).

The molecules below were run against Sialic acid-binding Ig-like lectin 9 (Homo sapiens) (UniProt Q9Y336) (assay: Hs-Siglec9 ALPHAscreen SOP 20170721). Conditions: 10 µM.
Parameters: scale not given: direction of the effect not stated beside the values

Sialic acid-binding Ig-like lectin 9 (Homo sapiens), sequence (Q9Y336 whole entry): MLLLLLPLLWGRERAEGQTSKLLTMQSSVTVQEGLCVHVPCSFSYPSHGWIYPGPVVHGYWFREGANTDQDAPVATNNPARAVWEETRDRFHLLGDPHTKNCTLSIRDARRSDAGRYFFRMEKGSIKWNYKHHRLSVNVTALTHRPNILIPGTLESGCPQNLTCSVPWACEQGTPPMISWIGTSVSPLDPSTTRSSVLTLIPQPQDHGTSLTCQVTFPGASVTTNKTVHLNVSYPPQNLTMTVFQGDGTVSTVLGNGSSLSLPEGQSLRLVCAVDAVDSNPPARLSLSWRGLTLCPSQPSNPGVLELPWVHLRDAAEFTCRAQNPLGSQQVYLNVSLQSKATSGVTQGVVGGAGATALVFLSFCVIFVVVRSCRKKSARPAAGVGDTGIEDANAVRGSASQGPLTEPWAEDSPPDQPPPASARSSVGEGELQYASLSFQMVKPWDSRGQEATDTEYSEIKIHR

**Q.** How did the Percent Effect turn out when CCc1nc(C2CCCN2C(=O)c2ccc3c(c2)nnn3CC)no1 (stereo not given) was run?
**A.** 5.14%

**Q.** With c1cnnc(N2CCCC2CNCc2nc(-c3ccsc3)no2)c1 (stereo not given) as the molecule, how does the Percent Effect read?
**A.** -7.35%

**Q.** Which Percent Effect does the source give for CC(=O)N1N=C(c2ccccc2)OC1C(=O)NCCC1=CCCCC1 (stereo not given) here?
**A.** -5.04%

**Q.** Which Percent Effect does the source give for CCO[C@@H]1CO[C@@]2(CCCN(S(=O)(=O)c3cccnc3)C2)C1 here?
**A.** -9.59%

**Q.** For Cc1ccc(C(=O)N2CCC3(CC2)COC(COc2ccccn2)C3)o1 (stereo not given), which Percent Effect is on record?
**A.** 6.32%

**Q.** Which Percent Effect does the source give for CS(=O)(=O)NCC1CCCN(C(=O)COc2ccc(F)cc2)C1 (stereo not given) here?
**A.** -7.96%

**Q.** How did the Percent Effect turn out when CN1CC(c2ccccc2)CC12CCN(C(=O)c1c(Cl)cnn1C)CC2 (stereo not given) was run?
**A.** 9.49%

**Q.** O=C(NCc1cc[nH]n1)NCC(O)COc1cccc(F)c1 (stereo not given) was tested. Which Percent Effect did it give?
**A.** -6.96%

**Q.** Which Percent Effect does the source give for O=C1NC2(CCN(Cc3cccnc3)CC2)CC1c1ccncc1 (stereo not given) here?
**A.** -5.51%

**Q.** For CCSCCC(=O)NS(=O)(=O)c1ccc2c(c1)OCCO2, which Percent Effect is on record?
**A.** -9.92%

**Q.** CC(C)CN1CCN(C)C2(CCN(Cc3ccsc3)CC2)C1=O was tested. Which Percent Effect did it give?
**A.** -3%

**Q.** Which Percent Effect does the source give for COc1c(C2CCCN2Cc2c(C)noc2C)c(C)nn1C (stereo not given) here?
**A.** 0.668%

**Q.** For CC(C)(N)C(=O)N1CCCC1c1cncc(Oc2ccc(F)cc2)n1 (stereo not given), which Percent Effect is on record?
**A.** 10.6%

**Q.** For O=C1CC2(CCN(Cc3ccoc3)C2)CN1c1ccc2c(c1)OCO2 (stereo not given), which Percent Effect is on record?
**A.** -0.448%

**Q.** How did the Percent Effect turn out when CCC(NC(N)=O)c1ccccc1OCC(=O)N1CCCC1 (stereo not given) was run?
**A.** -13.8%

**Q.** How did the Percent Effect turn out when CCOc1ccccc1C(=O)N1CCCC1c1ncc2c(n1)CCNC2 (stereo not given) was run?
**A.** -1.2%

**Q.** With Cc1cc(CN(C)C(=O)NCC(C)N2CCc3ccccc32)no1 (stereo not given) as the molecule, how does the Percent Effect read?
**A.** 14.4%

**Q.** For Cc1ccc(CCN2CCC(N(C)Cc3noc(C4CC4)n3)C2)cc1 (stereo not given), which Percent Effect is on record?
**A.** -7.58%

**Q.** CC(C)n1[nH]c(=O)c2c1NC(=O)CC2c1cccnc1 (stereo not given) was tested. Which Percent Effect did it give?
**A.** 1.14%

**Q.** For O=C(NCCOc1ccc2c(c1)CCC2)N1CCS(=O)(=O)CC1, which Percent Effect is on record?
**A.** -7.49%

**Q.** CCC(NC(=O)CC(F)(F)F)c1ccccc1OCC(=O)N1CCCC1 (stereo not given) was tested. Which Percent Effect did it give?
**A.** -4.51%

**Q.** Which Percent Effect does the source give for CC(C)CN1C[C@@H]2CN(C(=O)[C@H]3CCCO3)C[C@@H]2C1=O here?
**A.** -1.93%

**Q.** Which Percent Effect does the source give for CN1CCN(c2cc(CNC(=O)c3ccc(=O)[nH]n3)ccn2)CC1 here?
**A.** -10.3%

**Q.** With CC(=O)N1CC(=O)N(c2ccccc2)CC12CCN(CC1CC1)C2 (stereo not given) as the molecule, how does the Percent Effect read?
**A.** 22.2%

**Q.** How did the Percent Effect turn out when CC(C)c1ncc(S(C)(=O)=O)c(C2CCCNC2)n1 (stereo not given) was run?
**A.** 16.7%

**Q.** With CC(C)c1noc(CCCC(=O)NC2CCS(=O)(=O)C2)n1 (stereo not given) as the molecule, how does the Percent Effect read?
**A.** -4.53%

**Q.** c1ccc(OCc2ccncc2)c(CNC2CCc3ncnn3C2)c1 (stereo not given) was tested. Which Percent Effect did it give?
**A.** -16.6%

**Q.** Which Percent Effect does the source give for O=C(Nc1ccccc1)C1=CC2(CCNCC2)c2ccccc21 here?
**A.** 1.86%

**Q.** With CC(NC(=O)N1CCN(c2ccc(Cl)cc2)CC1)C(=O)N1CCSCC1 (stereo not given) as the molecule, how does the Percent Effect read?
**A.** 0.915%

**Q.** Which Percent Effect does the source give for CC(C)N(Cc1nc2c(cnn2C)c(=O)[nH]1)c1ccccc1 here?
**A.** -5.08%

**Q.** How did the Percent Effect turn out when CCc1nc(C2CCCN2C(=O)c2ncoc2CC)no1 (stereo not given) was run?
**A.** 5.36%

**Q.** Which Percent Effect does the source give for O=C(c1ccc(F)cc1F)N1C[C@@H](O)[C@H](N2CCOCC2)C1 here?
**A.** -7.22%

**Q.** Cc1cnn(CC2CCN(CC(O)COc3ccc(F)cc3)CC2)c1 (stereo not given) was tested. Which Percent Effect did it give?
**A.** -3.53%

**Q.** Which Percent Effect does the source give for Cc1cc(-c2nn(C)c(Cl)c2CN2CCOCC(O)C2)no1 (stereo not given) here?
**A.** 10%

**Q.** For CC(=O)N(Cc1ncc(C)o1)C1CCN(CCCc2cnn(C)c2)C1 (stereo not given), which Percent Effect is on record?
**A.** -5.35%

**Q.** With Cc1ccc([C@@H]2CN(C(=O)c3ccc[nH]3)C[C@H]2NC(=O)C2CC2)cc1 as the molecule, how does the Percent Effect read?
**A.** 1.4%

**Q.** How did the Percent Effect turn out when Cc1cnn(CC2CN(CC(=O)NCc3ccccn3)CCO2)c1 (stereo not given) was run?
**A.** 4.57%

**Q.** How did the Percent Effect turn out when COc1ccc(C(=O)N2CC[C@H](CO)[C@H](O)C2)c(C)c1 was run?
**A.** 10.7%

**Q.** How did the Percent Effect turn out when Cc1nccn1C1CCCN(C(=O)COCC(F)(F)F)C1 (stereo not given) was run?
**A.** 10.1%

**Q.** With O=C(CSc1ccc(F)c(F)c1)NS(=O)(=O)c1ccc2c(c1)OCCO2 as the molecule, how does the Percent Effect read?
**A.** -9.59%

What follows are molecules tested on Trypanosoma cruzi (assay: Trypanosoma cruzi phosphomannomutase and mannose-1-phosphate guanylyltransferase assay). Conditions: 10 µM.
Format: functional
Parameters: scale not given: direction of the effect not stated beside the values

**Q.** Which Percent Effect does the source give for CCc1nc(C2CCCN2C(=O)c2ccc3c(c2)nnn3CC)no1 (stereo not given) here?
**A.** -1.41%

**Q.** With c1cnnc(N2CCCC2CNCc2nc(-c3ccsc3)no2)c1 (stereo not given) as the molecule, how does the Percent Effect read?
**A.** 9.11%

**Q.** How did the Percent Effect turn out when CC(=O)N1N=C(c2ccccc2)OC1C(=O)NCCC1=CCCCC1 (stereo not given) was run?
**A.** -0.986%

**Q.** How did the Percent Effect turn out when CCO[C@@H]1CO[C@@]2(CCCN(S(=O)(=O)c3cccnc3)C2)C1 was run?
**A.** -4.97%

**Q.** Cc1ccc(C(=O)N2CCC3(CC2)COC(COc2ccccn2)C3)o1 (stereo not given) was tested. Which Percent Effect did it give?
**A.** 2.24%

**Q.** CS(=O)(=O)NCC1CCCN(C(=O)COc2ccc(F)cc2)C1 (stereo not given) was tested. Which Percent Effect did it give?
**A.** 9.86%

**Q.** For CN1CC(c2ccccc2)CC12CCN(C(=O)c1c(Cl)cnn1C)CC2 (stereo not given), which Percent Effect is on record?
**A.** 8.05%

**Q.** With O=C(NCc1cc[nH]n1)NCC(O)COc1cccc(F)c1 (stereo not given) as the molecule, how does the Percent Effect read?
**A.** -7.03%

**Q.** How did the Percent Effect turn out when O=C1NC2(CCN(Cc3cccnc3)CC2)CC1c1ccncc1 (stereo not given) was run?
**A.** -7.69%

**Q.** For CCSCCC(=O)NS(=O)(=O)c1ccc2c(c1)OCCO2, which Percent Effect is on record?
**A.** -1.97%

**Q.** For CC(C)CN1CCN(C)C2(CCN(Cc3ccsc3)CC2)C1=O, which Percent Effect is on record?
**A.** 0.188%

**Q.** With COc1c(C2CCCN2Cc2c(C)noc2C)c(C)nn1C (stereo not given) as the molecule, how does the Percent Effect read?
**A.** 5.82%

**Q.** For CC(C)(N)C(=O)N1CCCC1c1cncc(Oc2ccc(F)cc2)n1 (stereo not given), which Percent Effect is on record?
**A.** 0.789%

**Q.** With O=C1CC2(CCN(Cc3ccoc3)C2)CN1c1ccc2c(c1)OCO2 (stereo not given) as the molecule, how does the Percent Effect read?
**A.** 1.85%

**Q.** How did the Percent Effect turn out when CCC(NC(N)=O)c1ccccc1OCC(=O)N1CCCC1 (stereo not given) was run?
**A.** -4.41%

**Q.** How did the Percent Effect turn out when CCOc1ccccc1C(=O)N1CCCC1c1ncc2c(n1)CCNC2 (stereo not given) was run?
**A.** -5.72%

**Q.** Which Percent Effect does the source give for Cc1cc(CN(C)C(=O)NCC(C)N2CCc3ccccc32)no1 (stereo not given) here?
**A.** 1.31%

**Q.** How did the Percent Effect turn out when Cc1ccc(CCN2CCC(N(C)Cc3noc(C4CC4)n3)C2)cc1 (stereo not given) was run?
**A.** 0.0939%

**Q.** CC(C)n1[nH]c(=O)c2c1NC(=O)CC2c1cccnc1 (stereo not given) was tested. Which Percent Effect did it give?
**A.** 0.873%

**Q.** With O=C(NCCOc1ccc2c(c1)CCC2)N1CCS(=O)(=O)CC1 as the molecule, how does the Percent Effect read?
**A.** -1.78%

**Q.** CCC(NC(=O)CC(F)(F)F)c1ccccc1OCC(=O)N1CCCC1 (stereo not given) was tested. Which Percent Effect did it give?
**A.** -0.845%

**Q.** With CC(C)CN1C[C@@H]2CN(C(=O)[C@H]3CCCO3)C[C@@H]2C1=O as the molecule, how does the Percent Effect read?
**A.** -7.13%

**Q.** Which Percent Effect does the source give for CN1CCN(c2cc(CNC(=O)c3ccc(=O)[nH]n3)ccn2)CC1 here?
**A.** -2.16%

**Q.** Which Percent Effect does the source give for CC(=O)N1CC(=O)N(c2ccccc2)CC12CCN(CC1CC1)C2 (stereo not given) here?
**A.** -1.27%

**Q.** Which Percent Effect does the source give for CC(C)c1ncc(S(C)(=O)=O)c(C2CCCNC2)n1 (stereo not given) here?
**A.** 6.11%

**Q.** Which Percent Effect does the source give for CC(C)c1noc(CCCC(=O)NC2CCS(=O)(=O)C2)n1 (stereo not given) here?
**A.** 2.01%

**Q.** For c1ccc(OCc2ccncc2)c(CNC2CCc3ncnn3C2)c1 (stereo not given), which Percent Effect is on record?
**A.** -0.845%

**Q.** For O=C(Nc1ccccc1)C1=CC2(CCNCC2)c2ccccc21, which Percent Effect is on record?
**A.** -0.938%

**Q.** Which Percent Effect does the source give for CC(NC(=O)N1CCN(c2ccc(Cl)cc2)CC1)C(=O)N1CCSCC1 (stereo not given) here?
**A.** -2.04%

**Q.** For CC(C)N(Cc1nc2c(cnn2C)c(=O)[nH]1)c1ccccc1, which Percent Effect is on record?
**A.** 5.54%

**Q.** Which Percent Effect does the source give for CCc1nc(C2CCCN2C(=O)c2ncoc2CC)no1 (stereo not given) here?
**A.** 10.6%

**Q.** O=C(c1ccc(F)cc1F)N1C[C@@H](O)[C@H](N2CCOCC2)C1 was tested. Which Percent Effect did it give?
**A.** -0.789%

**Q.** With Cc1cnn(CC2CCN(CC(O)COc3ccc(F)cc3)CC2)c1 (stereo not given) as the molecule, how does the Percent Effect read?
**A.** -1.87%

**Q.** Which Percent Effect does the source give for Cc1cc(-c2nn(C)c(Cl)c2CN2CCOCC(O)C2)no1 (stereo not given) here?
**A.** 4.37%

**Q.** For CC(=O)N(Cc1ncc(C)o1)C1CCN(CCCc2cnn(C)c2)C1 (stereo not given), which Percent Effect is on record?
**A.** 1.41%

**Q.** Cc1ccc([C@@H]2CN(C(=O)c3ccc[nH]3)C[C@H]2NC(=O)C2CC2)cc1 was tested. Which Percent Effect did it give?
**A.** -4.56%

**Q.** With Cc1cnn(CC2CN(CC(=O)NCc3ccccn3)CCO2)c1 (stereo not given) as the molecule, how does the Percent Effect read?
**A.** 4.62%

**Q.** For COc1ccc(C(=O)N2CC[C@H](CO)[C@H](O)C2)c(C)c1, which Percent Effect is on record?
**A.** 9.02%

**Q.** With Cc1nccn1C1CCCN(C(=O)COCC(F)(F)F)C1 (stereo not given) as the molecule, how does the Percent Effect read?
**A.** 0.845%

**Q.** How did the Percent Effect turn out when O=C(CSc1ccc(F)c(F)c1)NS(=O)(=O)c1ccc2c(c1)OCCO2 was run?
**A.** 0.282%
